From PubChem BioAssay (EPA / NIEHS) come the findings set out here.

Values joined by “and” are separate entries in the source; they are usually repeats but may differ in a detail not shown here. Equal entries are not always repeated. Some structures have more than one record in an assay (separate samples or runs), and their calls can disagree. Active and inactive are the calls of the source. How the source made its calls: active means hit-call score of the fitted dose curve at least 0.9, where 1 is the maximum; inactive means score below 0.9.

The nature of this experiment: CCTE_Shafer_MEA_dev_network_spike_peak: CCTE's Neural Network Formation Assay for Mean Number of Electrodes in Network Spike, Shafer Lab (AID 2284049). The protocol: CCTE_Shafer_MEA_dev assay is conducted using Axion Biosystems 48 well microelectrode array (MEA) plates and Maestro recording system. Each well of the MEA plate contains a grid of 16 microelectrodes embedded in the culture surface. Electrically active cells, such as neurons, can be cultured over the electrodes, and electrical activity in these cells can be recorded extracellularly. The spontaneous firing of neurons is captured from each electrode on a microsecond timescale providing both temporally and spatially precise data. […] The CCTE_Shafer_MEA_dev assay uses primary cultures of rat cortical neurons. Recordings are made on days post-plating 5, 7, 9 and 12. As these cultures mature over time, neural networks develop functional activity and form cohesive networks in which electrical activity can be highly coordinated. CCTE_Shafer_MEA_dev_network_spike_peak is 1 of 19 assay components of the CCTE_Shafer_MEA_dev assay. It measures the average number of electrodes participating at the peak of a network spike (the peak of a temporally-clustered group of action potential firing across multiple electrodes) during a recording in a microelectrode array (MEA) using Axion Biosystems Maestro 768 channel amplifier with the AxIS adaptive spike detector. To collapse across multiple recordings made on days post-plating 5, 7, 9 and 12, the trapezoidal area-under-the-curve of the component is calculated.Data from the assay component CCTE_Shafer_MEA_dev_network_spike_peak was analyzed into 1 assay endpoint. This assay endpoint, CCTE_Shafer_MEA_dev_network_spike_peak, was analyzed in the negative analysis fitting direction relative to DMSO as the negative control and baseline of activity. Using a type of functional reporter, gain or loss-of-signal activity can be used to understand electrical activity.
On the day prior to culture, each well was coated thoroughly with 150 uL of 0.05% polyethyleneimine (PEI, Sigma Cat P3143) in 50 mM HEPES (Sigma Cat H7523) at a pH of 8. The plate was incubated at 37C for one hour. PEI was rinsed out with 500 uL of sterile water three times. Plates were stored at 4C until the day of culture. This culture was plated at a seeding density of 1.5 x 10^5 cells/well on a 48-well MEA plate, prepared as described above. Cells were administered via a 25 uL media/laminin ([…]; Sigma Cat L2020-1MG) drop directly onto the microelectrode array, as adding the cells with the laminin results in better attachment than pre-coating with laminin. After 2 hours, an additional 475 uL of cortical media was added and the cells returned to the incubator. Exposure starts at day 0 of plating and is continued over twelve days of network development until the experiment is terminated. Cells are fed with fresh medium on DIV 5 and 9, following the recordings on those days. The entire volume of media in the well is exchanged and any vehicle or compound treatment is renewed. Complete details are found in OP-NHEERL/ISTD/SBB/TJS/2015-03-r0 (available on request, email shafer.tim@epa.gov). Measurement of the electrical activity is non-invasive, and recordings can be made from the same plate over multiple different days of the culture. In cortical neurons, this allows for the measurement of extracellular action potentials over the period during which networks form in the MEA plate.
As to `CN[C@]1(c2ccccc2Cl)CCCCC1=O`, the result was inactive. The same measure, in the same setting: the entry for `CCOP(=O)(Oc1cnc(C(C)(C)C)nc1)OC(C)C` (stereo not given) is “inactive”; for `C#CCN(C)[C@H](C)Cc1ccccc1` it is “inactive”. Regarding `CC1(C)[C@@H](C=C(Cl)Cl)[C@@H]1C(=O)O[C@@H](C#N)c1ccc(F)c(Oc2ccccc2)c1`, the AC50 is 11.8 µM (active). Same read-out and setting: for `CC(=O)[O-].CC(=O)[O-].O.O.O.[Pb+2]` the value was 12.5 µM (active). Same read-out and setting: for `CC1(C)[C@H](C(=O)O[C@H](C#N)c2cccc(Oc3ccccc3)c2)[C@@H]1C=C(Br)Br` the value was 7.55 µM (active). As to `C=CCN1CC[C@]23c4c5ccc(O)c4O[C@H]2C(=O)CC[C@@]3(O)[C@H]1C5`, the molecule was called inactive.

Turning to `COC(=O)[C@H]1[C@@H](OC(=O)c2ccccc2)C[C@@H]2CC[C@H]1N2C`, the molecule was called inactive. On to `C/C(=C/C=C/[C@@H](C)C(=O)O)[C@H]1CN[C@H](C(=O)O)[C@H]1CC(=O)O`, for which the AC50 is 1.83 µM (active) and the call was inactive.

Take `CC1(C)[C@H](C=C(Cl)Cl)[C@@H]1C(=O)O[C@@H](C#N)c1cccc(Oc2ccccc2)c1`: the AC50 was 8.44 µM (active). Same read-out and setting: for `[Cd+2].[Cl-].[Cl-]` the value was 0.208 µM (active). On to `CC(=O)[O-].[Tl+]`, for which the call was inactive. For `CCOP(=O)(O)OCC` (tested in a mixture with another compound), the outcome was inactive. Regarding `[CH3][Hg][Cl]`, the AC50 was 0.356 µM (active). Consider `CC1CCCC1.[C-]#[O+].[C-]#[O+].[C-]#[O+].[Mn]`, for which the call was inactive. Take `CCC1(c2ccccc2)C(=O)NC(=O)NC1=O`: the molecule was classed as inactive.

Regarding `CC(C)CCCCCCCOP(=O)(Oc1ccccc1)Oc1ccccc1`, the call was inactive. On to `[CH3][Sn]([CH3])[CH3]`, for which the AC50 was 0.224 µM (active). For `O=[As]O`, the AC50 is 1.67 µM (active).

With `COP(=O)(OC)SCN1C(=O)c2ccccc2C1=O`, the molecule was called inactive.

As for `Brc1ccc(Oc2ccc(Br)cc2Br)c(Br)c1`, the AC50 is 13.2 nM (active) and 10 µM (active).

With `CP(=O)(O)CC[C@H](N)C(=O)O`, the call was inactive. Same read-out and setting: the entry for `c1ccc2cc3c(cc2c1)-c1cccc2cccc-3c12` is “inactive”. Still for that read-out and setting: the entry for `Cc1ccc(OP(=O)(Oc2ccc(C)cc2)Oc2ccc(C)cc2)cc1` (tested in a mixture with another compound) is “inactive”. Regarding `CCCCC(CC)COC(=O)c1cc(Br)c(Br)c(Br)c1Br` (stereo not given), the AC50 is 18.9 µM (active). For the molecule `C[n+]1ccc(-c2ccccc2)cc1`, the AC50 is 6.52 µM (active).

In the case of `CCOP(=S)(OCC)SCS(=O)C(C)(C)C` (stereo not given), the AC50 is 0.555 µM (active). As to `CP(=O)(O)CCC(N)C(=O)O` (stereo not given), the outcome was inactive.

As to `CCOP(=O)(OCC)OC(Cl)C(Cl)(Cl)Cl` (stereo not given), the AC50 was 2.29 µM (active). The same measure, in the same setting: for `NCCc1cc(O)c(O)cc1O` the value was 6.57 µM (active); for `Cn1nc(C(F)(F)F)c(CS(=O)(=O)C2=NOC(C)(C)C2)c1OC(F)F`, 50 µM (active); for `CC1(C)C(C=C(Cl)c2ccc(Cl)cc2)C1C(=O)OC(C#N)c1ccc(F)c(Oc2ccccc2)c1` (stereo not given), 13.1 µM (active). The same measure, in the same setting: the figure for `O.O.O.O.O.[Cd+2].[Cd+2].[Cl-].[Cl-].[Cl-].[Cl-]` is 0.372 µM (active); for `CCOP(=O)(OCC)SCSCC` it is 49.8 µM (active). The same measure, in the same setting: the figure for `CC1(C)C(C=C(Cl)Cl)C1C(=O)O[C@H](C#N)c1cccc(Oc2ccccc2)c1` (stereo not given in full) is 2.75 µM (active). For `CCC[CH2][Sn]([CH2]CCC)([CH2]CCC)[O][Sn]([CH2]CCC)([CH2]CCC)[CH2]CCC`, the AC50 was 0.0457 µM (active).

Turning to `Brc1ccc(Oc2cc(Br)c(Br)cc2Br)c(Br)c1`, the AC50 is 10 µM (active).

Take `c1ccc2c(c1)cc1ccc3cccc4ccc2c1c34`: the result was inactive. Same read-out and setting: the entry for `C[C@H](N)Cc1ccccc1` is “inactive”.

As a reminder, the AC50 is the midpoint of the concentration-response curve, whichever way the signal moves.
